Consider 37 compounds from PubChem BioAssay (NCATS).

SMILES strings stand for the structures. Several values for one entry are separate records, joined by “and”; a condition that tells them apart may be missing. Equal entries are not always repeated. Inconclusive results are not listed. Where a call stands in place of a potency, no number is given. The source holds several records for some structures; these can differ, active in one and inactive in another. Activity calls are given as the source filed them. The call rests on the fitted dose curve; in most records, active means well fitted inhibition curve with a large enough effect; inconclusive means small, poorly fitted or top-dose-only effect; inactive means flat fitted curve, though single readings scatter.
Potency means the concentration at half of the fitted maximal effect.

Phospholipid hydroperoxide glutathione peroxidase GPX4 (Homo sapiens), sequence (P36969 whole entry, looked up): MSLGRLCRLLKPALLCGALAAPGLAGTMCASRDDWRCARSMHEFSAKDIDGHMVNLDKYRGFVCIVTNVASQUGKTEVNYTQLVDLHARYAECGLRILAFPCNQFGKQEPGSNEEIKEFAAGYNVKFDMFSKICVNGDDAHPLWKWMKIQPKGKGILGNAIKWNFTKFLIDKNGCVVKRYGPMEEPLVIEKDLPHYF

The first experiment deals with Phospholipid hydroperoxide glutathione peroxidase GPX4 (Homo sapiens) (UniProt P36969). Kind of experiment: Primary qHTS Assay for Inhibitors of Recombinant Selenoprotein Glutathione Peroxidase 4 (GPX4) (AID 1845192). Further: nearly all actives have a fitted effect of over 65% in size. The note with it: recombinant GPX4, GR-coupled NADPH fluorescence, 15 min; series mostly up to 50 µM. Put shortly:
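qHTS, GR-coupled: GPX4 200 nM + cpd 30 min RT → GSH 1 mM, NADPH 0.5 mM, GR 100 nM → CHP 0.5 mM start; fluor 340/450 at t0 and t15 min; no-enzyme wells as control.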
Take `CCN1CCC(n2cc(CNc3cc(Cl)c4ncc(C#N)c(Nc5ccc(F)c(Cl)c5)c4c3)nn2)CC1`: the Potency entry was “inactive”.

As for `Cc1cnc(-c2cc(N3CCN(C(=O)CCS(C)(=O)=O)CC3)ncc2Cl)c(C)c1`, the Potency entry was “inactive”.

On to `CN(C)c1nc(Cc2ccc(NC(=O)c3ccc(C(F)(F)F)cc3)cc2)nc(N(C)C)c1CC(=O)O`, for which the Potency entry was “inactive”.

As to `COc1nccc(-c2c(-c3ccc(F)cc3)ncn2C2CCC(O)CC2)n1` (centres undefined), the Potency result was “inactive”.

Take `Nc1ccc(-c2ccc3ncc4ccc(=O)n(-c5cccc(C(F)(F)F)c5)c4c3c2)cn1`: the Potency entry was “inactive”.

Take `Cc1ccccc1C(C(=O)NC1CCCCC1)N(C(=O)CNc1ccc(C#N)cc1)c1cccc(F)c1` (centres undefined): the Potency entry is “inactive”.

In the case of `C[C@H](c1ccc(F)cc1CCCC(=O)O)N(c1cc(F)ccc1F)S(=O)(=O)c1ccc(Cl)cc1`, the Potency entry was “inactive”.

Turning to `c1ccc(-c2oc3ncnc(NC[C@@H]4CCCO4)c3c2-c2ccccc2)cc1`, the Potency entry is “inactive”.

`CC(C)CNc1ccnc(NCc2csc(-c3ccccc3)n2)n1`: the Potency entry is “inactive”.

As to `CNC1CCC(N(Cc2cccc(-c3ccncc3)c2)C(=O)c2sc3ccccc3c2Cl)CC1` (centres undefined), the Potency entry was “inactive”.

In the case of `CCN1C[C@H](C)n2c(c(O)c3c(=O)n(Cc4ccc(F)c(Cl)c4)nc(C(=O)NC)c32)C1=O`, the Potency result was “inactive”.

As to `CCc1cccc(CC)c1NC(=O)N1Cc2[nH]nc(NC(=O)c3ccc(N4CCN(C)CC4)cc3)c2C1`, the Potency entry was “inactive”.

For `Cn1cnc(-c2cc3nccc(Oc4ccc(NC(=S)NC(=O)Cc5ccccc5)cc4F)c3s2)c1`, the Potency entry is “inactive and 7.18 µM (active)”.

On to `CCCCC(F)(F)[C@@]1(O)CC[C@H]2[C@H](CC(=O)[C@@H]2CCCCCCC(=O)O)O1`, for which the Potency entry is “inactive”.

Take `c1cc(OCCN2CCCCC2)cc(-c2n[nH]c3ccc(-c4ncn[nH]4)cc23)c1`: the Potency entry was “inactive”.

As for `CC1(COc2ccc3c(c2)ncn3-c2ccc3cccc(N4CCC(N)CC4)c3n2)COC1`, the Potency entry was “inactive”.

On to `CCNC(=O)c1noc(-c2cc(C(C)C)c(O)cc2O)c1-c1ccc(CN2CCOCC2)cc1`, for which the Potency result was “inactive”.

With `CC(C)(C)c1nc(-c2cccc(NS(=O)(=O)c3c(F)cccc3F)c2F)c(-c2ccnc(N)n2)s1`, the Potency entry was “inactive and 12.8 µM (active) and 11.2 µM (active)”.

With `COc1cc2ncnc(Nc3cc(Br)c(O)c(Br)c3)c2cc1OC`, the Potency entry is “inactive”.

Regarding `COc1ccc(-c2ccc3ncc4c(c3c2)n(-c2ccc(N3CCNCC3)c(C(F)(F)F)c2)c(=O)n4C)cn1`, the Potency entry is “inactive”.

In the case of `Nc1ncnc2c1c(-c1cccc(OCc3ccccc3)c1)cn2C1CC(CN2CCC2)C1` (centres undefined), the Potency result was “inactive”.

As to `COc1ccc(CCC(=O)Nc2nc3ccc(Cl)cc3s2)cc1OC`, the Potency entry is “inactive”.

For the next experiment, the target named is Luciferin 4-monooxygenase (Photinus pyralis) (UniProt P08659). Description: Primary firefly luciferase (FLuc) qHTS assay for identification of artifact compounds. (AID 1845220). Further: nearly all actives have a fitted effect of over 60% in size. Conditions: purified firefly luciferase, luminescence, 5 min; series mostly up to 54.1 µM. In outline: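 Reaction readout was CCD-imaged luminescence, taken 5 min after adding 10 nM purified firefly enzyme to compound-treated wells holding 10 uM luciferin and ATP in pH 7.6 buffer.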
In general terms: qHTS replaces the single test concentration by a dilution series.
On to `C=CC(=O)Nc1cccc(Sc2nc(Nc3ccc(N4CCN(C)CC4)cc3)ncc2Cl)c1`, for which the Potency entry is “inactive”.

As for `Cc1cccc2c1CC[C@H](CN1CCC(c3c(Cl)cccc3Cl)CC1)C[C@@H]2O`, the Potency result is “inactive”.

As to `N#Cc1ccc(Oc2ccc3c(c2)COB3O)cc1`, the Potency entry was “inactive”.

Regarding `Cc1ccc2c(c1)c1c(n2CCc2ccc(C)nc2)CCN(C)C1`, the Potency result is “inactive”.

In the case of `CCCCn1c(=O)n(Cc2ccccc2F)c(=O)c2[nH]c(Cc3ccc(NC(C)=O)cc3)nc21`, the Potency result is “inactive”.

Consider `CC(=O)Nc1cccc(-n2c(=O)n(C3CC3)c(=O)c3c(Nc4ccc(I)cc4F)n(C)c(=O)c(C)c32)c1`, for which the Potency entry is “inactive”.

Regarding `C[C@@H](NC(=O)c1ncnc(N)c1Cl)c1ncc(C(=O)Nc2cc(C(F)(F)F)c(Cl)cn2)s1`, the Potency entry was “inactive”.

With `CN(C)CCOc1cc(-c2cn[nH]c2)ccc1NC(=O)C1COc2ccccc2O1` (centres undefined), the Potency result was “inactive”.

For the compound `Cn1c(=O)c(-c2c(Cl)cccc2Cl)cc2cnc(Nc3cccc(C(=O)O)c3)nc21`, the Potency is 379 nM (active).

In the case of `Cc1nc2c([nH]1)CCN(C(=O)c1ccc(NC(=O)c3ccccc3-c3ccccc3)cc1)c1ccccc1-2`, the Potency entry is “inactive”.

For the compound `Cc1c(C(=O)Nc2ccc(N3C[C@@H](C)O[C@@H](C)C3)nc2)cccc1-c1ccc(OC(F)(F)F)cc1`, the Potency entry was “inactive”.

Turning to `O=C(Nc1cccc(C(F)(F)F)c1)Nc1cc(S(=O)(=O)NC2CC2)ccc1-c1ccsc1`, the Potency result was “inactive”.

For `O=C(CC12CC3CC(CC(C3)C1)C2)Nc1cccc2nc(NCCNCCO)ccc12`, the Potency result is “inactive”.

Take `COC(=O)N1CCN(Cc2cccc(NC(=O)Nc3ccc(C)nc3)c2F)CC1`: the Potency entry is “inactive”.

Take `CS(=O)(=O)c1ccc(C2=C(c3ccccc3)C(=O)OC2)cc1`: the Potency entry is “inactive”.

As to `CCN1CCC(n2cc(CNc3cc(Cl)c4ncc(C#N)c(Nc5ccc(F)c(Cl)c5)c4c3)nn2)CC1`, the Potency result is “inactive”.

`Cc1cnc(-c2cc(N3CCN(C(=O)CCS(C)(=O)=O)CC3)ncc2Cl)c(C)c1`: the Potency result is “inactive”.

For `CN(C)c1nc(Cc2ccc(NC(=O)c3ccc(C(F)(F)F)cc3)cc2)nc(N(C)C)c1CC(=O)O`, the Potency result is “inactive”.

Turning to `COc1nccc(-c2c(-c3ccc(F)cc3)ncn2C2CCC(O)CC2)n1` (centres undefined), the Potency result was “inactive”.

On to `Nc1ccc(-c2ccc3ncc4ccc(=O)n(-c5cccc(C(F)(F)F)c5)c4c3c2)cn1`, for which the Potency result was “inactive”.

For the compound `Cc1ccccc1C(C(=O)NC1CCCCC1)N(C(=O)CNc1ccc(C#N)cc1)c1cccc(F)c1` (centres undefined), the Potency entry is “inactive”.

Take `C[C@H](c1ccc(F)cc1CCCC(=O)O)N(c1cc(F)ccc1F)S(=O)(=O)c1ccc(Cl)cc1`: the Potency entry is “inactive”.

With `c1ccc(-c2oc3ncnc(NC[C@@H]4CCCO4)c3c2-c2ccccc2)cc1`, the Potency result was “inactive”.

`CC(C)CNc1ccnc(NCc2csc(-c3ccccc3)n2)n1`: the Potency entry was “inactive”.

`CNC1CCC(N(Cc2cccc(-c3ccncc3)c2)C(=O)c2sc3ccccc3c2Cl)CC1` (centres undefined): the Potency result is “inactive”.

With `CCN1C[C@H](C)n2c(c(O)c3c(=O)n(Cc4ccc(F)c(Cl)c4)nc(C(=O)NC)c32)C1=O`, the Potency entry is “inactive”.

Take `CCc1cccc(CC)c1NC(=O)N1Cc2[nH]nc(NC(=O)c3ccc(N4CCN(C)CC4)cc3)c2C1`: the Potency entry is “inactive”.

As to `Cn1cnc(-c2cc3nccc(Oc4ccc(NC(=S)NC(=O)Cc5ccccc5)cc4F)c3s2)c1`, the Potency result was “inactive”.

On to `CCCCC(F)(F)[C@@]1(O)CC[C@H]2[C@H](CC(=O)[C@@H]2CCCCCCC(=O)O)O1`, for which the Potency result was “inactive”.

On to `c1cc(OCCN2CCCCC2)cc(-c2n[nH]c3ccc(-c4ncn[nH]4)cc23)c1`, for which the Potency result is “inactive”.

Take `CC1(COc2ccc3c(c2)ncn3-c2ccc3cccc(N4CCC(N)CC4)c3n2)COC1`: the Potency entry is “inactive”.

As to `CCNC(=O)c1noc(-c2cc(C(C)C)c(O)cc2O)c1-c1ccc(CN2CCOCC2)cc1`, the Potency result is “inactive”.

As for `CC(C)(C)c1nc(-c2cccc(NS(=O)(=O)c3c(F)cccc3F)c2F)c(-c2ccnc(N)n2)s1`, the Potency entry is “inactive”.

With `COc1cc2ncnc(Nc3cc(Br)c(O)c(Br)c3)c2cc1OC`, the Potency entry was “inactive”.

Take `COc1ccc(-c2ccc3ncc4c(c3c2)n(-c2ccc(N3CCNCC3)c(C(F)(F)F)c2)c(=O)n4C)cn1`: the Potency entry is “inactive”.

Turning to `Nc1ncnc2c1c(-c1cccc(OCc3ccccc3)c1)cn2C1CC(CN2CCC2)C1` (centres undefined), the Potency result was “inactive”.

With `COc1ccc(CCC(=O)Nc2nc3ccc(Cl)cc3s2)cc1OC`, the Potency result is “inactive”.
